The subject of assay [1] is Zika virus NS2B-NS3 protease (linked construct). Put plainly: Primary screen NINDS Rhodamine qHTS for Zika virus inhibitors (AID 1347160). Note: % is set by controls: 0 for no effect and ±100 for the full control effect; nearly all actives have a fitted effect of over 55% in size. In short, it runs like this: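 Purified NS2B-NS3 protease with the NS2B hydrophilic domain joined by a flexible linker (25 nM) in 10 mM Tris-HCl pH 8.0, 0.01% Tween 20, preincubated 15 min at RT with compound; Rhodamine110 peptide substrate 1.5 µM; fluorescence change over 15 min; 4-parameter Hill fit.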
(In general: In qHTS, concentration-response curves come from the screen itself.)

Assay [2] in a line: Primary qHTS for inhibitors of nuclear receptor binding SET domain protein 2 (NSD2) in an isogenic RCH-ACV NSD2 p.E1099K mutant (9B) (AID 1645876). Note: nearly all actives have a fitted effect of over 70% in size. Note: potency is the fitted concentration of half-maximal effect.
In assay [3] the target is Glutathione peroxidase 1 (Homo sapiens) (UniProt P07203). Put plainly: Primary qHTS Assay for Inhibitors of Recombinant Selenoprotein Glutathione Peroxidase 1 (GPX1) (AID 1845191). Note: nearly all actives have a fitted effect of over 65% in size. The essentials:
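Recombinant GPX1 (10 nM final) was preincubated with compound for 30 min at room temperature, then reacted with 1 mM GSH, 0.5 mM CHP, 0.5 mM NADPH and 100 nM glutathione reductase; NADPH fluorescence (340/450 nm) was read at 0 and 15 min.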

In assay [4] the target is Phospholipid hydroperoxide glutathione peroxidase GPX4 (Homo sapiens) (UniProt P36969). In words: Primary qHTS Assay for Inhibitors of Recombinant Selenoprotein Glutathione Peroxidase 4 (GPX4) (AID 1845192). Note: nearly all actives have a fitted effect of over 65% in size. The essentials:
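GR-coupled readout: 100 nM GR, 1 mM GSH, 0.5 mM NADPH; NADPH fluorescence (ex 340/em 450 nm) read at t=0 and after 15 min RT. GPX4 200 nM, preincubated 30 min with compound; substrate 0.5 mM CHP.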

Assay [5] addresses Luciferin 4-monooxygenase (Photinus pyralis) (UniProt P08659). In words: Primary firefly luciferase (FLuc) qHTS assay for identification of artifact compounds. (AID 1845220).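 Note: plate controls were DMSO vehicle for no effect and no enzyme for full effect; nearly all actives have a fitted effect of over 60% in size.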 Particulars: outcome: dose series up to 54.1 µM unless noted. In short, it runs like this:
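In this counter-screen for luciferase artifacts, test compounds met substrate (10 uM each luciferin and ATP) before 10 nM enzyme started the reaction. Light output was measured 5 min later.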

Assay [6] can be described thus: Primary fluorescence-based thiol-reactive (MSTI) qHTS assay for identification of artifact compounds. (AID 1845221).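 Note: thiol-reactive compounds lower the probe fluorescence signal; nearly all actives have a fitted effect of over 65% in size.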 The essentials:
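One-hour, room-temperature, dark incubation of compound with 4 uM MSTI in PBS (pH 7.4, 2% DMSO) precedes a fluorescence read at 525 nm excitation, 598 nm emission; Hill-equation fitting yields concentration-response values.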

The test system of assay [7] is Nanoluciferase (engineered Oplophorus gracilirostris luciferase). In words: Primary Nanoluciferase (NLuc) qHTS assay for identification of artifact compounds. (AID 1845222).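 Note: NLuc secreted into diluted conditioned medium of S16 cells; 0% = DMSO and -100% = no enzyme.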 In short, it runs like this:
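Using secreted nanoluciferase in S16 culture medium (0.22 um filtered, 1:55 dilution), compounds were preincubated 15 min at RT. Signal was generated with Nano-Glo reagent (1:100) over 5 min.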

The subject of assay [8] is CRL-7250. Put plainly: Cytotoxic Profiling of Annotated Libraries Using Quantitative High-Throughput Screening (AID 1296008). For max response: % is set by controls: 0 for no effect and ±100 for the full control effect. Note: nearly all actives have a fitted effect of over 60% in size. Note: potency is the fitted concentration of half-maximal effect. The note with it: Five cell lines viability, CellTiter-Glo ATP luminescence, 48-72 h; max response: stronger effect = lower value. In short, it runs like this:
(§1)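 Compounds were pin-transferred onto cells and incubated 48 or 72 hr at 37 degree Celsius, 95% humidity. CellTiter-Glo was added, plates sat 10 min at room temperature, then ATP-coupled luminescence was imaged as the viability read-out.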
A general note: ATP-based viability assays read luminescence as a measure of living cells.

The test system of assay [9] is HEK293. The assay is described as above. The note with it: Five cell lines viability, CellTiter-Glo ATP luminescence, 48-72 h; max response: stronger effect = lower value. In short, it runs like this: as §1
The test system of assay [10] is HaCat. The assay is described as above. Particulars: Five cell lines viability, CellTiter-Glo ATP luminescence, 48-72 h; max response: stronger effect = lower value. The essentials: as §1
Assay [11] relates to NIH3T3. The description is as above. The note with it: Five cell lines viability, CellTiter-Glo ATP luminescence, 48-72 h; max response: stronger effect = lower value. In short, it runs like this:
as §1

Assay [12] has as its system C33A. In words: Primary qHTS to identify gynecologic anti-cancer compounds using libraries of approved drugs and bioactive compounds (AID 1345084). Note: nearly all actives have a fitted effect of over 55% in size. Note: potency is the fitted concentration of half-maximal effect. Particulars: Gynecologic cancer cell panel viability, ATPlite luminescence, 48 h; series mostly up to 57.5 µM. In short, it runs like this:
(§2)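 In this quantitative HTS, cell killing is estimated from loss of ATP-dependent luciferase light. Cells see five compound concentrations over a 48 h exposure.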

Assay [13] has as its system CASKI. Described as above. The note with it: Gynecologic cancer cell panel viability, ATPlite luminescence, 48 h; series mostly up to 57.5 µM. The essentials:
as §2

Assay [14] deals with Es-2. The assay is described as above. The note with it: Gynecologic cancer cell panel viability, ATPlite luminescence, 48 h; series mostly up to 57.5 µM. In short, it runs like this:
as §2

Assay [15] has as its system Hek293T. The assay is described as above. Particulars: Gynecologic cancer cell panel viability, ATPlite luminescence, 48 h, control line for the selectivity index; series mostly up to 57.5 µM. In short, it runs like this: as §2
The subject of assay [16] is OV90. Described as above. Particulars: Gynecologic cancer cell panel viability, ATPlite luminescence, 48 h; series mostly up to 57.5 µM. The essentials: as §2
Assay [17] has as its system PA-1. The description is as above. Particulars: Gynecologic cancer cell panel viability, ATPlite luminescence, 48 h; series mostly up to 57.5 µM. The essentials: as §2
Assay [18] has as its system Tov-21-G. Described as above. Particulars: Gynecologic cancer cell panel viability, ATPlite luminescence, 48 h; series mostly up to 57.5 µM. In short, it runs like this: as §2
The subject of assay [19] is Tov112D. Described as above. The note with it: Gynecologic cancer cell panel viability, ATPlite luminescence, 48 h; series mostly up to 57.5 µM. In short, it runs like this:
as §2

Assay [20] concerns the target Calcium and integrin-binding protein 1 (Homo sapiens) (UniProt Q99828). Put plainly: Primary qHTS for Identification of Calcium Integrin Binding Protein 1 (CIB1) Competitor (AID 1508620).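 Note: GST tagged CIB1 binding a fluorescein labelled alphaIIb integrin peptide tracer; top concentration of the series differs between compounds; % is set by controls: 0 for no effect and ±100 for the full control effect.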 The essentials:
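Fluorescence polarization competition: CIB1-GST (1 uM final) preincubated with compound 15 min at room temperature, then FITC-labeled alphaIIb peptide (100 nM final) added for another 15 min. Polarization read at Ex 480/Em 540.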

Unmarked numbers belong to inactive results. Results filed as inconclusive are left out. Activity calls are given as the source filed them. Calls come from the whole dose curve; as a rule, active = well fitted curve in the direction sought with a large enough effect; inconclusive = small, poorly fitted or top-dose-only effect, or another doubt; inactive = no such curve, though single readings can be large; an effect the other way counts as inactive or inconclusive.

Chain of Calcium and integrin-binding protein 1 (Homo sapiens) (Q99828 whole entry, looked up): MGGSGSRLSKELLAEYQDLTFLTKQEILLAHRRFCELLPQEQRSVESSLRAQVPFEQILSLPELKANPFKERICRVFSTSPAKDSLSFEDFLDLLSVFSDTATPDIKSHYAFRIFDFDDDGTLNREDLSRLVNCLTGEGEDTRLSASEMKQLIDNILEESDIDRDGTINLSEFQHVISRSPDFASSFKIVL
Chain of Phospholipid hydroperoxide glutathione peroxidase GPX4 (Homo sapiens) (P36969 whole entry, looked up): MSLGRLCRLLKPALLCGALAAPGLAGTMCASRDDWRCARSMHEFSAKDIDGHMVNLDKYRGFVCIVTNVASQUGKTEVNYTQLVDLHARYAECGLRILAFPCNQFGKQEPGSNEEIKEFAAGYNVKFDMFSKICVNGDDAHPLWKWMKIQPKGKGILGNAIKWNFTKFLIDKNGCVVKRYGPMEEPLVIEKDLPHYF
Chain of Glutathione peroxidase 1 (Homo sapiens) (P07203 whole entry, looked up): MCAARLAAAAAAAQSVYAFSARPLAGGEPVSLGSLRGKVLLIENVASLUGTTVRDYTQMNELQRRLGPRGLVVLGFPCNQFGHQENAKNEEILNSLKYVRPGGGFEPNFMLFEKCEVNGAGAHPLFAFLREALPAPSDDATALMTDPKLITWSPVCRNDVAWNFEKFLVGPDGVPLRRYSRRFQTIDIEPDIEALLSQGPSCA

With `COC(=O)C1=COC(C)C2CN3CCC4(C(=O)Nc5ccccc54)C3CC12` (stereo unspecified), the Potency result in assay [1], in assay [2], in assay [3], in [4], in [6] and in assay [7] was “inactive” in each case. Also, the Potency result in assay [12], in [13], in assay [14], in assay [15], in assay [16] and in assay [17] was “inactive” each time. Further, the Potency result in assay [18] and in assay [19] was “inactive” each time. Further, in [5], the molecule was called inactive. Further, the max response is -2.61% in [8], -24% in assay [9], 2.66% in assay [10] and -11.4% in assay [11].

On to `CN[C@@H]1C[C@H]2O[C@@](C)([C@@H]1OC)n1c3ccccc3c3c4c(c5c6ccccc6n2c5c31)C(=O)NC4`, for which the Potency result in assay [20], in assay [3], in assay [6] and in [7] was “inactive” throughout. The Potency in assay [2] was 0.0372 µM (active); in [8], 0.0037 µM (active); in assay [9], 0.231 µM (active); in [10], 0.184 µM (active); in [12] it was 1.26 µM (active); in [13], 0.251 µM (active). Further, the Potency is 0.631 µM (active) in assay [14]; 4.47 µM (active) in assay [15]; 0.316 µM (active) in [16]; 0.251 µM (active) in assay [17]; 0.891 µM (active) in [19]. Also, in [5], the outcome was inactive.

Turning to `CO[C@H]1[C@@H](O)[C@@H](C)O[C@@H](O[C@@H]2C=C3C(OC(C)=O)CC4(O)C(CC[C@]5(C)[C@@H](C6=CC(=O)OC6)CC[C@]45O)[C@@]3(C)CC2)[C@@H]1O` (stereo partly specified), the Potency entry in assay [1], in assay [20], in assay [3], in assay [4], in assay [6] and in assay [7] was “inactive” each time. In addition, the Potency in assay [2] is 0.0483 µM (active); in assay [8], 0.137 µM (active); in [9] it was 0.0862 µM (active); in assay [10] it was 2.43 µM (active); in assay [12], 0.178 µM (active); in assay [13], 2.82 µM (active). Besides, the Potency was 0.447 µM (active) in [14]; 0.251 µM (active) in [15]; 2.51 µM (active) in assay [16]; 0.316 µM (active) in assay [17]; 0.282 µM (active) in [18]; 0.1 µM (active) in assay [19]. For the same molecule, in [11], the max response is -11.7%.

In the case of `C=C(CO)C(=O)O[C@H]1CC(=C)[C@@H]2C[C@H](O)C(=C)[C@@H]2[C@H]2OC(=O)C(=C)[C@@H]21`, the Potency result in assay [1], in assay [20], in [3], in [4], in assay [6] and in [7] was “inactive” each time. The Potency entry in assay [12], in assay [13], in assay [15], in assay [16], in assay [17] and in [18] was “inactive” in each case. In assay [19], the Potency entry was “inactive”. The Potency in [2] is 4.5 µM (active); in assay [9] it was 5.7 µM (active). Also, the max response in assay [8] was -4.04%; in assay [10], 4.94%.

`C=C1[C@@H](C)C2[C@H](Cc3ccccc3)NC(=O)[C@@]23C(/C=C/C[C@H](C)C[C@@](C)(O)/C=C/[C@@H]3OC(C)=O)[C@@H]1O` (stereo partly specified): the Potency result in assay [1], in assay [20], in [3], in assay [4], in [6] and in [7] was “inactive” each time. The Potency entry in assay [12], in [14] and in assay [15] was “inactive” throughout. For the same molecule, the Potency in assay [2] was 0.817 µM (active); in [8] it was 0.461 µM (active); in [9] it was 0.731 µM (active); in assay [10] it was 0.13 µM (active); in assay [17], 3.98 µM (active). Also, in assay [5], the call was inactive.
